# From PubChem BioAssay AID977622 (Broad Institute, 2014)
# In all, about 1,900 compounds went through this assay and fewer than 10 were called active. Inconclusive results (about 39%) are left out.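 How the source made its calls: active means Green signal of the normal strain falls at least twice as much as red signal of the resistant mutant, with overall culture growth loss under a set limit; inconclusive means no clear call, values can overlap the other calls; inactive means the rest.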 These entries were drawn from the full list.
# Tests used:
# [1] = wild-type E. coli growth inhibition versus h38 humanized strain – h38 mutant RFP, wild-type GFP, cherry-pick, dose response (AID 977622); settings: 24 h; activity change: E. coli mixed culture, total growth OD600 at 50 uM, at 50 µM; E. coli WT ribosome GFP fluorescence, mixed culture, at 50 µM (top of the series)
# [2] = system: E. coli h38 humanized mutant ribosome RFP fluorescence, mixed culture, 24 h; test: as above; settings: h38 mutant RFP at 50 uM; at 50 µM
SMILES,activity change [1] [%],outcome [1],activity change [2] [%]
O=C(Nc1c(S(=O)(=O)c2ccc(Cl)cc2)csc1Br)c1ccccc1Cl,9.68,inactive,8.46
O=C(CCc1nc2ccccc2s1)OCC(=O)c1ccccc1,6.3,inactive,-0.655
Cc1ccc2nc(N(CCN(C)C)C(=O)C3CCN(S(=O)(=O)c4cccs4)CC3)sc2c1,-21.5,inactive,
Cc1cccc(-c2ccc([C@@H]3[C@@H](CO)N4CCCCN(S(=O)(=O)c5ccccc5C)C[C@@H]34)cc2)c1,-8.54,inactive,21
COc1ccc(C#Cc2ccc([C@H]3[C@@H](CO)N4CCCCN(C(=O)Nc5cccc(F)c5)C[C@H]34)cc2)cc1,-17.6,inactive,73.7
Cc1cc(C)n(CC(O)COc2ccc3ccccc3c2)n1 (centres undefined),4.91,inactive,10.9
N#Cc1nc(COc2cccc(Cl)c2)oc1N1CCCC1,-6.55,inactive,
COc1ccc(CC(=O)NCc2csc(-c3cccs3)n2)cc1OC,-8.86,inactive,-8.02
Cc1ccc(-n2c(SCC(N)=O)nnc2-c2cnccn2)cc1,-6.07,inactive,-24.8
COc1ccc(C)c2sc(N(CCN(C)C)C(=O)c3ccc(S(=O)(=O)N(C)c4ccccc4)cc3)nc12,-16.8,inactive,11
CCCc1nc2ccc(Br)cn2c1Cc1cccc(Cl)c1,-8.44,inactive,4.58
CS(=O)(=O)c1ccc(Cl)c(NC(=O)COC(=O)c2c(Cl)cccc2Cl)c1,-7.03,inactive,-3.81
COc1ccc(Cc2c(-c3cccc(Cl)c3)nc3ccc(Cl)cn23)c(C)c1,-9.93,inactive,1.24
OC1CCN(c2c3c(nc4cc(-c5cccc(F)c5)nn24)CCCC3)CC1,-19,inactive,-5.04
CN(Cc1ccccc1NS(=O)(=O)c1ccc(Cl)cc1)C1CCCCC1,4.68,inactive,25.7
O=C1c2ccccc2CSc2c(O)cccc21,-41.7,inactive,-51.2
CCN(CC)CCNC(=O)c1cc2cc3ccc(OC)cc3nc2o1,-17.2,inactive,-1.99
C[C@H](CO)N1C[C@H](C)[C@@H](CN(C)C(=O)CCCN(C)C)OCCCC[C@H](C)Oc2ccc(NC(=O)Nc3cccc4ccccc34)cc2C1=O,1.54,inactive,-2.48
COc1ccccc1NC(=O)COC(=O)Cc1c[nH]c2ccccc12,-29.2,inactive,-34.7
NC(=O)c1ccsc1NC(=O)COC(=O)Cc1ccc(F)cc1,-13.5,inactive,-23.2
COc1cccc(C(=O)Nc2nnc(S(=O)(=O)N(C)Cc3ccccc3)s2)c1,-30.6,inactive,-13.1
Cc1noc(C)c1NC(=O)Nc1ccc2c(c1)C(=O)N([C@H](C)CO)C[C@@H](C)[C@@H](CN(C)C(=O)Nc1ccc3c(c1)OCO3)OCCCC[C@@H](C)O2,-6.3,inactive,-16.3
CC(NC(=O)c1c(N)[nH]c(C(=O)c2ccccc2)c1-c1ccccc1Br)c1cccc2ccccc12 (centres undefined),-15.6,inactive,41.2
COC(=O)CN1C(=S)N(c2ccc(F)cc2)C(=O)C1CC(=O)Nc1ccc(F)cc1 (centres undefined),-1.47,inactive,-5.83
COc1cc(OC)cc(C(=O)N[C@H](C(=O)OCC(=O)Nc2ccc(F)c(F)c2F)C(C)C)c1,-1.83,inactive,-9.06
O=C(NCc1ccccc1)c1ccc(-c2cn[nH]c2)c2ccoc12,-21.8,inactive,-23.8

SMILES,activity change [1] [%],outcome [1],activity change [2] [%]
CCC(=O)Nc1nc2c(OC)ccc(OC)c2s1,,inactive,-14.1
O=C(Nc1cccc(Cl)c1)N1C[C@@H]2[C@H](c3ccccc31)[C@@H](CO)N2C(=O)c1cccnc1,7.11,inactive,2.16
c1ccc(SCc2nc3ccccc3s2)nc1,-3.53,inactive,8.07
Cc1ccc(NS(=O)(=O)c2ccc3c(c2)CCC(=O)N3)cc1C,-8.95,inactive,-10.9
O=C(Nc1cccc(F)c1)N1C[C@@H]2[C@H](c3ccccc31)[C@H](CO)N2C(=O)Cc1ccccn1,4.66,inactive,-3.32
COc1ccc(-c2cc(C(=O)Nc3ccc(C(N)=O)cc3)c3ccccc3n2)cc1OC,8,inactive,-4.25
N#Cc1ccc(-c2ccc(C3[C@H]4CNC[C@@H]3N4S(=O)(=O)c3ccc(-c4ccccc4)cc3)cc2)cc1 (some centres undefined),-54.5,inactive,244
Nc1ccc(C(=O)OCCCc2nc3cc4ccccc4cc3[nH]2)cc1,3.79,inactive,0.364
O=C(NCc1nc2ccccc2[nH]1)c1ccc(S(=O)(=O)N2CCCC2)cc1,-24.9,inactive,2.82
CC[n+]1c(C)cc2c(sc3ccccc32)c1C,-0.26,inactive,-7
COc1ccccc1NC(=O)CSc1ncc(CO)n1Cc1ccc(F)cc1,-27.8,inactive,-17.1
CSc1ccc(CN(C)C(=O)C(c2ccccc2)c2ccccc2)cc1,-21.9,inactive,-20.3
O=C(Nc1ccc(C(=O)Nc2ccccc2Cl)cc1)c1cccnc1,-26.4,inactive,-26
COC(=O)c1ccc(CCc2cc(O)c(Br)cc2O)cc1,-52.8,inactive,27.3
O=C(Nc1ccc(C(=O)c2ccccc2)cc1)c1ccccc1,-40.2,inactive,-22.1
OC[C@H]1[C@H](c2ccc(-c3ccc(F)cc3)cc2)[C@@H]2CN(Cc3ccncc3)CCCCN12,-3.55,inactive,-17.5
O=C(NCCCn1ccnc1)c1sc2cc([N+](=O)[O-])ccc2c1Cl,-6,inactive,-1.75
CCC1(CC)NC(=O)N(CC(=O)N2N=C(c3ccc(Cl)cc3)CC2c2ccco2)C1=O (centres undefined),-19.3,inactive,-38.4
O=C(COc1cccc2c1CCN(Cc1ccccc1F)C2=O)N1CCCCC1,-32.1,inactive,
O=C(Nc1cccc(S(=O)(=O)c2cccc(NC(=O)C3CC3)c2)c1)C1CC1,-38.1,inactive,4.96
O=S(=O)(Cc1ccccc1)N1CCCCN2[C@@H](CO)[C@@H](c3ccc(-c4cccnc4)cc3)[C@@H]2C1,-6.81,inactive,16.2
Cc1noc(C)c1NC(=O)Nc1ccc2c(c1)C(=O)N([C@@H](C)CO)C[C@@H](C)[C@@H](CN(C)C(=O)Nc1ccc3c(c1)OCO3)OCCCC[C@@H](C)O2,-2.53,inactive,20.3
Fc1ccc(-c2nc3c(Cl)cc(C(F)(F)F)cn3c2Cc2ccsc2)cc1,-5.9,inactive,5.92
COC(=O)CN1C(=S)N(c2ccc(F)cc2)C(=O)C1CC(=O)Nc1ccc(OC)cc1 (centres undefined),-4.61,inactive,9.32
CCOc1ccc(C(C)=O)cc1CN1C(=O)NC2(CCCCCCC2)C1=O,-23.9,inactive,-21
O=C(c1ccc2c3c(cccc13)CC2)N1CCN(c2ncccn2)CC1,-3.01,inactive,-11.5

SMILES,activity change [1] [%],outcome [1],activity change [2] [%]
Cc1ccc(NC(=O)CN(C)S(=O)(=O)c2cccc3cccnc23)cc1F,-37.4,inactive,-40.8
O=c1[nH]c2cc([N+](=O)[O-])ccc2c2ccccc12,4.42,inactive,
COC(=O)c1cc2c(c3c4cc(F)ccc4n(S(=O)(=O)c4cccc(C)c4)c13)C(=O)N(Cc1ccco1)C2,-11.5,inactive,17.4
O=C(Cc1ccc(Cl)cc1)c1ccc(O)cc1,-1.58,inactive,
Cc1ccc(Cc2c(-c3ccc(C#N)cc3)nc3ccc(Br)cn23)cc1,2.82,inactive,-11
O=c1c2ccccc2cnn1Cc1n[nH]c(=S)n1C1CC2CCC1C2 (centres undefined),-3.34,inactive,-28.9
Cc1cccc(-c2ccc([C@H]3[C@H](CO)N4CCCCN(S(=O)(=O)c5ccccc5C)C[C@@H]34)cc2)c1,4.65,inactive,11.4
Nc1ccc2nc(-c3ccc(Cl)cc3)[nH]c2c1,,inactive,-11.3
CS(=O)(=O)N1CC2CCCN2c2ccc(C(F)(F)F)cc21 (centres undefined),-10.4,inactive,2.53
Cc1ccc(C)c(N(CC(=O)NC2CCCC2)C(=O)c2oc(C(C)(C)C)cc2C)c1,-14.2,inactive,21
COc1cc2ccccc2cc1C(=O)NC1CCCCC1,-0.887,inactive,
COCCCNC(=O)c1ccc(-c2nc3ccccc3nc2-c2ccccc2)cc1,-2.27,inactive,8.8
Cc1ccc(NC(=O)CCCSc2ccccc2)cc1S(=O)(=O)N1CCOCC1,7.64,inactive,4.8
NC(=O)c1cc(C(=O)c2ccc(Cl)cc2)c[nH]1,-13.1,inactive,0.863
Cc1noc(C)c1NC(=O)Nc1ccc2c(c1)C(=O)N([C@@H](C)CO)C[C@H](C)[C@@H](CN(C)C(=O)Nc1ccc3c(c1)OCO3)OCCCC[C@H](C)O2,-13.3,inactive,7.1
O=C(c1ccccc1)N(c1ccccc1)c1nccc2ccccc12,-7.9,inactive,31.1
Cc1ccc(S(=O)(=O)Nc2ccccc2CNc2cccc(C)n2)cc1,-17.7,inactive,
CCC(C(=O)Nc1ccsc1C(=O)OC)c1ccccc1 (centres undefined),-5.91,inactive,40.7
CCOc1ccc(-c2nc(-c3cccs3)c(CC(=O)O)s2)cc1OC,-21.4,inactive,-8.71
COc1ccc(NS(=O)(=O)c2ccc(Cl)c(NC(=O)c3ccccc3F)c2)cc1,-40,inactive,-6.96
Cc1noc(C)c1NC(=O)Nc1ccc2c(c1)C(=O)N([C@@H](C)CO)C[C@@H](C)[C@H](CN(C)C(=O)Nc1ccc3c(c1)OCO3)OCCCC[C@H](C)O2,-12.5,inactive,-3.87
COc1cc(-c2ccc(N3C(c4ccsc4)=Cc4ccc(F)cc4C3c3c[nH]c4ccc(C#N)cc34)cc2)cc(OC)c1OC (centres undefined),7.16,inactive,8.77
c1ccc2c(c1)CSc1ccccc1N2,-5.5,inactive,-11.4
CC(C)=C(c1ccc(Cl)cc1)c1c(N)ncnc1N,-10.9,inactive,-21.6
